Rows were chosen to be rich in hits. Some 3.5% of all compounds tested hit in one or more screens of this group.
FBW7 activator = human FBW7 E3 ligase activation, primary screen; Q969H0; AlphaScreen FBW7–phospho-cyclin E peptide binding, activator screen; normalized activity (activation), % at 26.1 µM; 0.13% of 650,000 active; in the data active means normalized activity above about 1.9%;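 further: purified mutant Fbw7 with reduced substrate affinity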
MITF inh = human MITF inhibition, primary screen | O75030 | AlphaScreen MITF homodimerization, bead proximity signal | inhibition, % at 2.6 µM | 0.91% of 650,000 active; in the data active means inhibition above about 50%
Target sequence (O75030 whole entry, looked up): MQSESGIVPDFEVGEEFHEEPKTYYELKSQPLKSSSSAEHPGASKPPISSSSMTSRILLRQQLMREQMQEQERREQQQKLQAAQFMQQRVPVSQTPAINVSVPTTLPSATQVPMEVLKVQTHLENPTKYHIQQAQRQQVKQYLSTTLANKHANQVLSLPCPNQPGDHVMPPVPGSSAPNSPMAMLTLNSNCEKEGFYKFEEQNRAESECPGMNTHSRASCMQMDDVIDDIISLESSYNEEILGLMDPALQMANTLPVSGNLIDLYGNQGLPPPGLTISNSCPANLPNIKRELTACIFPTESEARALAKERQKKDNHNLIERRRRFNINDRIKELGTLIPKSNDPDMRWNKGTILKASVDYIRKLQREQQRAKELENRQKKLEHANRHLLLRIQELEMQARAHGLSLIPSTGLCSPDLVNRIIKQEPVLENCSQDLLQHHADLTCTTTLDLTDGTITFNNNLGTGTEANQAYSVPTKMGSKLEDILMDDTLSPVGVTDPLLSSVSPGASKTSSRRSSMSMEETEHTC
TEAD-YAP inh = TEAD-YAP interaction inhibition; 1.4% of 640,000 active; AID 1259422; HEK-TIYL cells, TEAD-Gal4/YAP UAS-luciferase luminescence; inhibition, % at 9.12 µM; in the data active means inhibition above about 32%
GPR151 activ = activators of human GPR151. Q8TDV0. PathHunter beta-arrestin GPR151 cells, luminescence. 1% of 650,000 active. AID 1508602. activation, % at 11.2 µM; in the data active means activation above about 4.9%
GPR151 conf act = human GPR151 activation, confirmation screen | shares compounds with GPR151 activ | GPR151 PathHunter beta-arrestin cells, luminescence, 90 min; % of EA-reagent control over plate median | activation, % at 11.2 µM | 6,700 tested, under 10 active | AID 1508609;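 active means mean percent activation across replicates above the confirmation screen cutoff of 4.91%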
GPR119 ag = GPR119 activation, counter-screen for GPR151 activators; shares compounds with GPR151 activ; GPR119 PathHunter beta-arrestin cells, luminescence, 90 min; 0 = compound-well median, 100 = enzyme-acceptor control; activation, % at 11.2 µM; 0.3% of 6,700 active; AID 1508611;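 active means mean percent activation in the counterscreen above 29.09%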;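 further: counterscreen on off-target GPR119 to flag nonselective hits from the GPR151 activator screen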
Each line names hits and unclear results; the compound was inactive in the other large screens (follow-up assays come after a bar, where shown).

CCc1cccc(NC(=O)c2sccc2S(=O)(=O)N(C)c2ccc(C)cc2)c1	GPR151 activ 6.0 | GPR151 conf act inactive | GPR119 ag inactive
COc1ccccc1-n1c(N)c(C#N)c2nc3ccccc3nc21	none
COc1cc2nc(N3CCc4ccccc4C3)nc(Nc3ccc(NC(C)=O)cc3)c2cc1OC	none
O=C(Nc1ccc(Cl)c(C(F)(F)F)c1)c1ccc2c(=O)n(Cc3cccc(Br)c3)c(=S)[nH]c2c1	GPR151 activ 6.2 | GPR151 conf act inactive | GPR119 ag inactive
CCc1ccc(CNc2nc(C)c(-c3ccn(CCN4CCOCC4)n3)s2)cc1	none
CCN(CC)C(=O)C1=C(C)NC(=S)NC1c1ccc(C)cc1 (stereo not drawn)	none
CCOC(=O)c1ccc(NC(=O)CC2S/C(=N/N=C3\NC(=O)CS3)NC2=O)cc1 (stereo not drawn)	none
CNS(=O)(=O)c1cccc(C(=O)OCC(=O)c2cc3ccccc3o2)c1	none
Nc1nc(CSc2nnnn2Cc2ccccc2)nc(N2CCOCC2)n1	GPR151 activ 7.6 | GPR151 conf act inactive | GPR119 ag inactive
CCOC(=O)C1CCCN(C(=O)CNC(=O)Cn2cnc3ccccc3c2=O)C1 (stereo not drawn)	none
O=c1/c(=C/c2cc(-c3ccccc3)n(-c3ccc(Br)cc3)c2-c2ccccc2)sc2nc3ccccc3n12	none
CCCCOC(=O)c1cccc(-c2ccc(/C=C3\C(=O)N(CCO)C(=O)C(C#N)=C3C)o2)c1	GPR151 activ 8.9 | GPR151 conf act inactive | GPR119 ag inactive
COc1ccc(C(=O)Nc2ccnn2C2CCN(Cc3cn(C)nc3C)CC2)cc1	GPR151 activ 5.6 | GPR151 conf act inactive | GPR119 ag inactive
COC(=O)CN1C(=O)S/C(=C/c2ccc(OCC(=O)O)c(Br)c2)C1=O	GPR151 activ 6.9 | GPR151 conf act inactive | GPR119 ag inactive
COc1cccc(C(=O)/C=C/Nc2cc(Cl)ccc2OC)c1	none
O=C(CCCNC(=O)Cn1cnc2sc3c(c2c1=O)CCCC3)NCCN1CCCC1	none
CC(C)(C)NC(=O)Cn1cc(S(=O)(=O)Cc2ccccc2)c2ccccc21	GPR151 activ 8.3 | GPR151 conf act inactive | GPR119 ag inactive
COCCn1c(SC)nnc1-c1cnccn1	none
CCN(CC)c1nc(C)c([N+](=O)[O-])c(C)c1C(N)=O	GPR151 activ 6.5 | GPR151 conf act inactive | GPR119 ag inactive
CCCCC(C)(C)[C@H](O)/C=C/[C@H]1C=CC(=O)[C@@H]1C/C=C\CCCC(=O)O	GPR151 activ 13.0 (no result: FBW7 activator, TEAD-YAP inh) | GPR151 conf act inactive | GPR119 ag inactive
CCOc1ccc(/C=C2\SC(=S)N(CCC(=O)O)C2=O)cc1	none
CCOc1ccc(CC(=O)Nc2ccc(I)cc2)cc1OCC	GPR151 activ 6.0 | GPR151 conf act inactive | GPR119 ag inactive
O=C(NCCCn1ccnc1)c1cc2nc(-c3cccs3)cc(C(F)(F)F)n2n1	GPR151 activ 7.3 | GPR151 conf act inactive | GPR119 ag inactive
COc1ccccc1C(=O)Nc1ccc2oc(-c3ccc(C(C)(C)C)cc3)nc2c1	GPR151 activ 6.2 | GPR151 conf act inactive | GPR119 ag inactive
O=C(Nc1ccc(N2CCOCC2)cc1)C1CCN(c2ccc(Cl)nn2)CC1	GPR151 activ 6.0 | GPR151 conf act inactive | GPR119 ag inactive
O=C(NC(NC(=O)c1ccccc1F)c1ccc2c(c1)OCO2)c1ccccc1F	GPR151 activ 11 | GPR151 conf act inactive | GPR119 ag inactive
Cc1ccc(-c2nnc(SCC(=O)N3CCCCC3C)o2)cc1C (stereo not drawn)	none
Cc1ccc(NC2=C([N+](=O)[O-])CS(=O)(=O)C2)cc1	GPR151 activ 6.5 | GPR151 conf act inactive | GPR119 ag inactive
COc1ccc(NC(=O)c2nnn(Cc3ccccc3)c2N)cc1	GPR151 activ 8.1 | GPR151 conf act inactive | GPR119 ag inactive
COc1ccc(SCCC(=O)Nc2ccc(Br)cc2)cc1	GPR151 activ 5.2 | GPR151 conf act inactive | GPR119 ag inactive
Cc1ccc(C2=N/C(=C/c3cc(Br)cs3)C(=O)O2)cc1[N+](=O)[O-]	GPR151 activ 5.1 | GPR151 conf act inactive | GPR119 ag inactive
Cc1cc(C)nc(SCC(=O)Nn2cnnc2)n1	GPR151 activ 7.1 | GPR151 conf act inactive | GPR119 ag inactive
CC1(C)C(=O)Nc2ccccc2N1C(=O)COC(=O)c1ccc([N+](=O)[O-])o1	GPR151 activ 5.7 | GPR151 conf act inactive | GPR119 ag inactive
C=COc1ccc(N(C(=O)c2ccccc2)c2ccccc2)cc1	none
COCCNCCCOc1ccc(C)cc1[N+](=O)[O-]	GPR151 activ 7.3 | GPR151 conf act inactive | GPR119 ag inactive
O=C(OCC(=O)N1CCc2ccccc21)c1ncc(Cl)c(Cl)c1Cl	none
O=C1CCCN1C(=O)CSc1nc(-c2ccc(F)cc2)cs1	none
C=CCOc1ccc(/C=C2\C(=O)NC(C)=C2C(=O)OC)cc1	GPR151 activ 5.2 | GPR151 conf act inactive | GPR119 ag inactive
O=C(CN1C(=O)CCC1=O)Nc1ccc(Cl)c(C(F)(F)F)c1	GPR151 activ 6.6 | GPR151 conf act inactive | GPR119 ag inactive
O=c1c2cc(Cl)ccc2[nH]c(=S)n1C1CCCCC1	none
COC(=O)c1ccc(CN(c2ccccn2)S(=O)(=O)c2ccccc2)cc1	GPR151 activ 7.3 | GPR151 conf act inactive | GPR119 ag inactive
Cc1cc(C(=O)COC(=O)c2ccc(O)cc2O)c(C)n1-c1ccc2c(c1)OCO2	GPR151 activ 5.3 | GPR151 conf act inactive | GPR119 ag inactive
COc1ccc(/C=C/C(=O)N2c3ccc(OC)cc3C(C)=CC2(C)C)cc1	none
O=C(/C=C/c1ccco1)OCC(=O)N1CCCC1	none
O=C(Nc1nc2ccccc2n1Cc1ccccc1Cl)c1ccccc1	none
CCC(C)NC(=O)CSc1ncccc1C(=O)O (stereo not drawn)	GPR151 activ 5.1 | GPR151 conf act inactive | GPR119 ag inactive
COC(=O)CCC(C)C1CCC2C3CC[C@@H]4C[C@H](O)CC[C@]4(C)C3C[C@H](O)[C@]12C (stereo partly drawn)	GPR151 activ 6.4 | GPR151 conf act inactive | GPR119 ag inactive
CCN(CC)CCNC(=O)CN1CC(=O)N2CCCC2C1=O (stereo not drawn)	GPR151 activ 5.9 | GPR151 conf act inactive | GPR119 ag inactive
COC(=O)c1cccc(-n2c(C)cc(/C=C(/C#N)C(=O)NCc3ccco3)c2C)c1	none
CC(C)(C)CN1CCNC(=O)C1CC(=O)NCCCn1ccc2ccccc21 (stereo not drawn)	none
CCCCCCOc1ccc(N2C(=O)CC(N3CCN(C(c4ccccc4)c4ccccc4)CC3)C2=O)cc1 (stereo not drawn)	none
COc1cc(CN2CCN(Cc3cccc(Cl)c3)CC2)cc2c1OCO2	none
CCOC(=O)c1ccc(NC(=O)CSc2ccc(Br)cc2)cc1	GPR151 activ 7.9 | GPR151 conf act inactive | GPR119 ag inactive
CSc1ccc2nc(NC(=O)c3ccccc3C)sc2c1	none
c1ccc(-c2ccccc2OCCOCCN2CCCC2)cc1	none
c1ccc(-c2nc(-c3ccncc3)cc(N3CCCCC3)n2)cc1	none
O=C(CNC(=S)N(Cc1cccs1)C1CCCCC1)NC1CCCC1	GPR151 activ 6.2 | GPR151 conf act inactive | GPR119 ag inactive
CC(=O)c1ccc(NC(=O)C(=O)NC2CCCc3ccccc32)cc1 (stereo not drawn)	GPR151 activ 6.7 | GPR151 conf act inactive | GPR119 ag inactive
